# BoNT F protease: inhibitors of Botulinum neurotoxin F light chain protease | Multiplex microsphere protease cleavage assay, flow cytometry | inhibition, % at 10 µM | hit rate 0.22% among 360,000; in the data active means inhibition above about 35%, passing the limit was not always enough; inconclusive means no clear call, values can overlap the other calls; further: plate controls were buffer without enzyme for full effect and enzyme alone for no effect
# Anthrax LF prot: anthrax lethal factor protease inhibition; P15917; multiplex microsphere protease cleavage assay, LF; inhibition, % at 10 µM; hit rate 0.12% among 360,000; AID 588501; further: plate controls were buffer without enzyme for full effect and enzyme alone for no effect
# Target sequence (P15917 whole entry, looked up): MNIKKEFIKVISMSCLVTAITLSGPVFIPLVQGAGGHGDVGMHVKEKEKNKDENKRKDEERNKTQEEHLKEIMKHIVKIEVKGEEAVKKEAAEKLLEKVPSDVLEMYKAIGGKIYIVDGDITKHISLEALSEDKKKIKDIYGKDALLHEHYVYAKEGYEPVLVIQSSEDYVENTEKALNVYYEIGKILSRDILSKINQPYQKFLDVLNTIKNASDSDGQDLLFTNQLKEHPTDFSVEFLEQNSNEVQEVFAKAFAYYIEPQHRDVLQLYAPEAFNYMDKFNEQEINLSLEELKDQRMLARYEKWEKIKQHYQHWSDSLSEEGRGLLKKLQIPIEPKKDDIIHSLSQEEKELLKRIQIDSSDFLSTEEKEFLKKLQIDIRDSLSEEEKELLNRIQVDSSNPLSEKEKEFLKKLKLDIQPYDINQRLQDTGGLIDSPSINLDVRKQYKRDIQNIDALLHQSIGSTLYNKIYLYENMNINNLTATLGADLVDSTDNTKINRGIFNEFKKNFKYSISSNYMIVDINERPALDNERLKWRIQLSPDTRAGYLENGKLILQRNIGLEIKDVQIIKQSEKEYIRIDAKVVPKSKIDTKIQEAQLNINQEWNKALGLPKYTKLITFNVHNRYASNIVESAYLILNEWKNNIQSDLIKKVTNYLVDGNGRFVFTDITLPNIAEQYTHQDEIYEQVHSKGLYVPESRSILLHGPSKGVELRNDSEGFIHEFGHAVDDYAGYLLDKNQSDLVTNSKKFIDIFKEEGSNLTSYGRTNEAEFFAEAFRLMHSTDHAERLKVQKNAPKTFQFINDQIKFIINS
# BoNT A protease: BoNT A light chain protease inhibition. inhibition, % at 10 µM. AID 588499. hit rate 0.17% among 360,000. multiplex microsphere protease substrate cleavage, flow cytometry; further: plate controls were buffer without enzyme for full effect and enzyme alone for no effect
# MazF activator: MazEF (E. coli) toxin RNase activation | P0AE70 | FAM/BHQ RNA-DNA oligo cleavage fluorescence, 5 h | activation, % at 20 µM | hit rate 0.32% among 350,000 | AID 504720; in the data active means activation above about 50%
# Bead autofluor: compound fluorescence in toxin protease inhibitor counterscreen; compound autofluorescence counterscreen, microsphere flow cytometry; hits give high values; fluorescence intensity (no concentration beside the values); hit rate 3.1% among 360,000; in the data active means fluorescence intensity above about 16000; inconclusive means no clear call, values can overlap the other calls
# * hit, by the source's call; ? = inconclusive; nt = not tested or not shown. Hits are enriched below; roughly 3.6% of the tested compounds scored in any of these assays. Unless noted, no stated cut-off is given here; in the data, active means inhibition above about 30%; inconclusive means no clear call, values can overlap the other calls; inactive means below that.
SMILES,BoNT F protease,Anthrax LF prot,BoNT A protease,MazF activator,Bead autofluor
Cc1nc(SC(C(=O)c2ccccc2)c2ccccc2)nc2ccccc12 (stereo not given),4,0,1,-1,2118
O=C(c1csc2ccccc12)N1CCN(c2ccc(Cl)c(Cl)c2)CC1,-1,-1,0,3,5800
COc1ccc(-c2cc(C(=O)NC3CCCC3)no2)cc1OC,-1,2,0,3,22323*
COC(=O)c1ccccc1NC(=O)N1c2ccccc2CC1C (stereo not given),2,-3,?,7,20425*
CC(=O)Nc1cccc(N2CCCC2=O)c1,-8,0,-6,1,25393*
O=C(NS(=O)(=O)c1ccc(Cl)cc1)c1ccccc1,-5,4,0,7,4280
Cc1cccc(N2CCN(Cc3ccc4c(c3)OCO4)CC2)c1C,-21,1,-2,-3,3995
CCC1(C)Cc2c(sc3c2c2ncnn2c2nnc(SCC(=O)NCc4ccco4)n32)CO1 (stereo not given),-12,2,0,2,4889
CC(=O)Nc1ccc(NC(=O)C(C)Sc2n[nH]c(=O)n2Cc2ccccc2)cc1 (stereo not given),0,3,0,12,5551
NC(=S)NNC(=O)c1ccccc1,-4,-5,-2,-1,24370*
COc1ccc(NC(=O)CSc2nnc(-c3ccccc3C)n2C)cc1,1,-1,?,1,19446*
Cc1ccc(O)c(C2=NCCNC(C(F)(F)F)=C2)c1,-7,-3,?,6,21465*
COc1cc2c(cc1OC)C(c1cccs1)CC(=O)N2 (stereo not given),-3,-2,0,-4,5372
Cc1cc2c(c(Sc3ccccc3)n1)C(=O)OC2,-2,-4,-2,7,24407*
CN(C)c1ccc(N=Cc2nc(-c3ccccc3)oc2O)cc1,8,-2,0,246*,3171
CCN(Cc1nc2cc(Cl)ccc2c(=O)[nH]1)C(=O)CN1C(=O)NC2(CCCCC2C)C1=O (stereo not given),nt,nt,nt,1,nt
Cc1ccc(-n2c([C@@H]3C[C@H]3c3ccccc3)n[nH]c2=S)cc1,-3,1,0,1,2219
O=C1CC(c2cccs2)c2cc3c(cc2N1)OCO3 (stereo not given),-8,-2,-3,2,23380*
CCN(CC)S(=O)(=O)c1cccc(NC(=O)C2SC(=Nc3ccc(C)cc3C)C(C(=O)NCC3CCCO3)=C2N)c1 (stereo not given),-5,-1,0,-8,23589*
COc1cc(C(=O)Nc2sc3c(c2C(=O)NCc2ccco2)CCCC3)cc(OC)c1OC,8,-5,0,-5,4964
CC(C)C(c1nnnn1C1CCCC1)N1CCc2ccccc21 (stereo not given),-2,-8,6,8,17487*
CCCN1CCCc2cc(CN(CCCN3CCOCC3)C(=O)Nc3ccc(OCC)cc3)ccc21,-14,-6,0,10,22682*
COCCn1c(=S)[nH]c2cc(C(=O)N3CCC(C(N)=O)(N4CCCCC4)CC3)ccc2c1=O,3,-7,3,-3,22116*
CC(C)CCN1CCN(Cc2ccon2)CC1CCO (stereo not given),0,-5,0,9,3270
CC1CCCC(C)N1C(=O)COc1ccc([N+](=O)[O-])cc1Cl (stereo not given),3,3,0,5,4506
SMILES,BoNT F protease,Anthrax LF prot,BoNT A protease,MazF activator,Bead autofluor
CN(C)S(=O)(=O)c1ccc(NC(=O)CCCNC(=O)c2ccc(Cl)cc2)cc1,6,8,-2,-2,4517
Cc1cc(C)c2c(=O)n(CC(=O)Nc3cccc(Cl)c3C)sc2n1,3,1,54*,-68,3362
O=C(Nc1ccn(Cc2ccccc2F)n1)c1ccc(COc2cc(Cl)ccc2Cl)o1,-17,-7,-1,-9,11595
O=C(NCCN1CCOCC1)c1cc(-c2ccc(Cl)cc2)on1,-5,-3,?,4,17467*
CCCSc1ccc([C@@H]2[C@H]3C(=O)N(CC)C(=O)[C@H]3[C@]3(C(=O)OC)CCCCN23)cc1,22,1,-7,-76,22612*
C[C@@H]1CN([C@H](C)CO)C(=O)c2cccc(NC(=O)Nc3ccc(F)cc3)c2O[C@H]1CN(C)C(=O)Nc1ccc(C(F)(F)F)cc1,-10,-3,0,5,4004
CN(CC(=O)NCc1ccco1)S(=O)(=O)c1ccc2c(c1)n(C)c(=O)c(=O)n2C,-3,-2,-3,9,24204*
COc1ccc(N(CC(=O)Nc2ccc(F)c(Cl)c2)S(=O)(=O)c2c(C)noc2C)cc1,0,-4,0,-1,16336*
O=C(COc1ccc(Br)cc1)NN1C(=O)c2ccccc2C1=O,nt,nt,nt,442*,nt
O=C(NCc1ccc(Cl)cc1)C1CCCCN1S(=O)(=O)c1ccccc1 (stereo not given),-2,-2,1,1,5579
Cc1ccc(-n2c(N)c(C(=O)N3CCCCC3)sc2=S)cc1,nt,nt,nt,2,nt
Cc1ccc(-n2c(N)c(C(=O)N3CCN(C)CC3)sc2=S)cc1,-2,-3,-1,7,21266*
CCOc1ccc2c(C)c(C)c(=O)oc2c1OCC,-3,-3,-2,7,23673*
CSc1ccccc1C(=O)NCc1ccc(S(N)(=O)=O)cc1,-10,1,0,1,2602
COc1ccccc1-c1nc(C#N)c(N2CCN(c3cccc(Cl)c3)CC2)o1,-7,-6,-5,3,25154*
COc1ccc(C(=O)NCCc2nnc3ccc(SCC(=O)N4CCCCC4)nn23)cc1,6,0,3,-6,5091
CC(=O)c1cc2c(C)c(C(=O)c3ccccc3)oc2cc1O,-4,0,0,89*,2923
CC(NC(=O)c1ccc(Cl)s1)C1CCCO1 (stereo not given),-4,1,-2,4,24646*
CCOC(=O)c1nn(-c2ccc(OCC)cc2)c2nc(CC(C)C)c(C#N)c(=O)n12,-4,-3,-2,-4,16776*
Cc1cccc(-n2ncc3c(NCc4ccccc4)ncnc32)c1,7,1,0,-3,5721
COc1cc2c(cc1CNC[C@H]1O[C@@H](n3cnc4c(N)ncnc43)[C@H](O)[C@@H]1O)OCO2,0,-4,0,2,3472
CSc1nc(C)cc(OCCNS(=O)(=O)c2ccc(C)cc2)n1,-7,-7,-6,-3,17261*
Oc1ccccc1/C=N/Nc1nccnc1Cl,-10,-2,-2,0,9470
CSc1ccc(/C=c2\s/c(=C\C(=O)C(C)(C)C)n(CC(=O)NCCC3=CCCCC3)c2=O)cc1,5,5,9,-24,2691
Cc1ccc(S(=O)(=O)CS(=O)(=O)c2ccc(C)cc2)cc1,-5,-1,-1,8,3775
SMILES,BoNT F protease,Anthrax LF prot,BoNT A protease,MazF activator,Bead autofluor
CCc1ccc(C(=O)COC(=O)c2ccc(-c3nnc(-c4ccccc4)o3)cc2)cc1,-4,-1,-2,-25,24076*
CCC(C(=O)Nc1ccc(S(=O)(=O)N2CCN(C)CC2)cc1)c1ccccc1 (stereo not given),-3,4,6,1,4009
O=C(Cn1cnc2ccccc2c1=O)Nc1ccc2c(c1)CCC2,1,-2,-1,3,23574*
CCOC(=O)c1ccc(S(=O)(=O)N2CCN(C(=O)C3CSC4(C)CCC(=O)N34)CC2)cc1 (stereo not given),8,3,3,6,6164
COCCCNC(=O)CCCn1c(=O)[nH]c2ccccc2c1=O,-13,-2,-1,4,4262
CC(=O)C(Sc1nc(N(C)C)nc(N(C)C)n1)C(=O)Nc1ccccc1 (stereo not given),-5,-2,0,-2,4768
COCCCn1c(SCc2ccc(OC)cc2)nc2cc(OC)c(OC)cc2c1=N,-3,-2,-1,3,23040*
